Experimental data taken from PubChem BioAssay AID1259374 (The Scripps Research Institute Molecular Screening Center, 2018).
Among all 650,000 compounds or so, about 5,900 (0.91%) were called active. The full list was thinned out, with actives kept by preference. Unmarked numbers belong to inactive results. No stated cut-off is given here; in the data, active means inhibition above about 50%; inactive means the rest.

Target: Microphthalmia-associated transcription factor (Homo sapiens) (UniProt O75030)
Assay: MITF inhibitors, primary screen, biochemical, AlphaScreen, human (AID 1259374);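 further: 0% = vehicle wells with protein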
Conditions: AlphaScreen MITF homodimerization, bead proximity signal; at 2.6 µM; active compounds read high

Sequence of Microphthalmia-associated transcription factor (Homo sapiens) (O75030 whole entry, looked up): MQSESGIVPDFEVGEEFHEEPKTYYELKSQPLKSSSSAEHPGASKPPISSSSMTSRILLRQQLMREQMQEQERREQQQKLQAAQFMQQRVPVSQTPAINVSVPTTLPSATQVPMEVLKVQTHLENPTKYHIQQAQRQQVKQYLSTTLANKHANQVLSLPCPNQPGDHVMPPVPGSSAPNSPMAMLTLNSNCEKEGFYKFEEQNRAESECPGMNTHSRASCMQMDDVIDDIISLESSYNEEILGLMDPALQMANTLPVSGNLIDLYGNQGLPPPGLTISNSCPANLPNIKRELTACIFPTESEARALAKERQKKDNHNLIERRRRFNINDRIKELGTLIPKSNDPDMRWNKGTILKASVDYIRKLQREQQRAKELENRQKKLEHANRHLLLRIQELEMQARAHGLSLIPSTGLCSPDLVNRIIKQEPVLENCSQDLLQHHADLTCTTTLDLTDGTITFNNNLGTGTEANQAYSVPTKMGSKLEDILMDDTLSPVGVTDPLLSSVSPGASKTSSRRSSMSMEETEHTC

Structure (SMILES) | inhibition
CN1CCN(Cc2c(O)ccc3c2O/C(=C\c2ccccc2Cl)C3=O)CC1 | 2.25%
N#Cc1ccc(/C=N/NC(=O)c2cc([N+](=O)[O-])cc([N+](=O)[O-])c2)cc1 | 66.5% (active)
CC(C)OC(=O)C1=c2/c(=C/c3ccco3)c(N)c(C#N)n2C(=O)C(c2ccco2)S1 (configuration not stated) | 14.9%
O=C(CN(Cc1ccccc1)S(=O)(=O)c1ccc(F)cc1)NCCc1ccccc1 | -7.64%
COc1ccccc1NC(=O)CN1C(=O)C2CC=C(Cl)CC2C1=O (configuration not stated) | 2.72%
CCN(CC)CCN(CC)Cc1c(F)cccc1F | 6.2%
O=C1Nc2c(Cl)cc(Cl)cc2/C1=N\N=C\c1ccc(O)c(O)c1O | 80.2% (active)
O=S(=O)(NC1CCCC1)c1ccc(-c2ccc(S(=O)(=O)NC3CCCC3)cc2)cc1 | -2.79%
Fc1cccc(Cl)c1Cn1nnc(-c2ccncc2)n1 | 74% (active)
CCC(C)NCCOCCOc1cc(C)cc(C)c1C (configuration not stated) | 70.4% (active)
CC1CCN(S(=O)(=O)c2ccc(Cl)c(C(=O)Nc3ccccc3[N+](=O)[O-])c2)CC1 | 51% (active)
O=C(CSc1cccc[n+]1[O-])Nc1nc2ccccc2s1 | 14.6%
c1ccc(CNc2cc(N3CCc4ccccc4C3)ncn2)cc1 | -8.87%
COc1cc(CN2CCN(Cc3ccco3)CC2)c([N+](=O)[O-])cc1OC | 84.4% (active)
C/C(CC(=O)Nc1ccc(Cl)cc1C)=N\NC(=O)c1ccc([N+](=O)[O-])c(Cl)c1 | 14%
Cc1nc(-c2cncc(Br)c2)cc(N2CCC(O)CC2)n1 | 3.37%
Cc1cc(C)nc(NC(=O)c2ccccc2Br)c1 | -3%
Cc1cc(N2CCCC2)nc(Nc2ccc(NC(=O)c3c(F)cccc3Cl)cc2)n1 | 8.34%
O=C(Cn1cncn1)NCCCOc1cccc(CN2CCCCCCC2)c1 | -3.47%
CCCCOC(=O)c1ccc(NC(=O)C2C3C=CC(O3)C2C(=O)O)cc1 (configuration not stated) | -9.29%
Cc1nn(C(=O)N2CCOCC2)c(C)c1Br | 13.6%
Cc1ccc(OCCN2CCNCC2)cc1C | 9.7%
COc1cc2nc(-c3cccc(C(C)=O)c3)nc(N)c2cc1OC | 60.9% (active)
CN1CCN(c2ncnc3c2cnn3-c2ccc(Cl)c(Cl)c2)CC1 | 10.1%
Cc1ccc(CS(=O)(=O)CCC(=O)NCc2ccc(F)cc2)cc1 | 9.88%
Cc1c(C(=O)c2ccccc2)oc2ccc(NC(=O)C(C)C)cc12 | -6.05%
COc1cc(CN2CCN(c3ccccn3)CC2)cc(OC)c1O | 19.3%
